HCMV inh: inhibitors of human cytomegalovirus | activity change, negative = inhibition, % at 57.5 µM | 410,000 tested, 4.5% active | HFF cells, HCMV-luciferase reporter, 72 h; stronger effect = lower value; in the data active = activity change below about -60%; inconclusive = no clear call, values can overlap the other calls; inactive = above about -39%
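Cell-based, HFFs, 1000 cells/well, 16 h 37C; cpds in DMSO + HCMV-luc, MOI 1 PFU/cell; 72 h 37C; OneGlo luminescence after 5 min RT; norm. to buffer vs Salinomycin 10uM.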
Lassa entry inh: inhibitors of Lassa virus binding or cell entry; Lassa virus pseudotype entry inhibition, cell reporter; 300,000 tested, 1.2% active; Potency, µM (series often up to 37.9 µM), without a hit: top-dose activity change, negative = inhibition, most hits filed as inhibitors; calls by dose curve; tested in HEK293 cells; also: potency is read from the fitted curve at half-maximal effect; nearly all actives have a fitted effect of over 50% in size
HCV inh: inhibitors of hepatitis C virus infection. Huh7.5.1 HCVcc-Cre infection, luciferase reporter, 44 h. Potency, µM (highest dose often 41.8 µM), for inactives: top-dose activity change, negative = inhibition, most hits filed as inhibitors. 340,000 tested, 3.4% active; active = well fitted inhibition curve with a large enough effect; inconclusive = small, poorly fitted or top-dose-only effect, or another doubt; inactive = no such curve, though single readings can be large or run the other way; also: potency is read from the fitted curve at half-maximal effect
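Infectious HCVcc-Cre (~0.5 moi) was added to cells just after compound, with cells seeded 4 h earlier at 1,000 per well. Luciferase activity after 44 h culture reported infection; substrate was incubated 15 min at room temperature before reading.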
FMDV inh: foot and mouth disease virus antiviral activity; FMDV antiviral cell-based qHTS; Potency, µM (top dose mostly 57.9 µM), without a hit: at the highest dose activity change, negative = inhibition, usual class: inhibitors; 410,000 tested, 1.2% active; AID 1159524; calls by dose curve; tested in HEK293T cells; also: read-out not given here; potency is read from the fitted curve at half-maximal effect; nearly all actives have a fitted effect of over 45% in size
MARV entry inh: blocks Marburg virus binding to or entry into cells; Marburg virus pseudotyped entry inhibition, cell reporter; 300,000 tested, 1.8% active; Potency, µM (doses to about 37.8 µM), for the others: top-dose activity change, negative = inhibition, actives largely listed as inhibitors; AID 540276; calls by dose curve; tested in HEK293 cells; also: potency is read from the fitted curve at half-maximal effect
* hit, by the source's call; ? = inconclusive; nt = no result shown; ! = not confirmed by another sample; [ ] = another dose, or the depositor's remark. An excerpt weighted towards active compounds, which were near 7.9% of everything screened. % is scaled to controls: 0 for no effect and ±100 for the full control effect.

SMILES	HCMV inh	Lassa entry inh	HCV inh	FMDV inh	MARV entry inh
COc1cccc(OCC(=O)NCCS(=O)(=O)N2CCN(c3ccccc3F)CC2)c1	-16.8	?	nt	5.2%	nt
C=CCNCCCCOc1ccc(OCc2ccccc2)cc1	-68.7*	nt	?	28.6%	nt
CCCn1c(SCC(=O)Nc2ccccc2N2CCCCC2)nc2c1c(=O)n(C)c(=O)n2C	?	?	10µM*!	nt	?
COc1ccc(CC(=O)Nc2nc3ccc(F)cc3s2)cc1S(=O)(=O)N1CCOCC1	6.2	-11.4%	12.6µM*	7.2%	-8.9%
O=C1[C@@H](Oc2ccccc2)[C@@H](c2cccnc2)N1c1ccccc1	-4.0	nt	35.5µM*	-12.5%	nt
Cn1c(CN2CCCC2)nc2cc(NC(=O)COc3ccccc3)ccc21	7.4	?	-1.4%	-19.0%	20.6%[46.1 µM]
C/C(=N\NC(=O)Cc1ccccc1)c1cccs1	6.1	-1.3%	-10.0%	nt	-0.3%
O=C1[C@H](Oc2ccccc2)[C@@H](c2ccccc2)N1c1ccncc1	-5.6	nt	?	15.8µM*	nt
COc1ccc(C)cc1COC(=O)c1[nH]c(C)c(C(C)=O)c1C	-4.2	?	?	-12.9%	?
COc1cc(C2=NOC(C(=O)N3CCCc4ccccc43)C2)cc(OC)c1OC (centres undefined)	102.2	-11.6%	2µM*	-6.8%	-16.1%
CCOc1ccc(NC(=O)c2ccc(-c3cccc(Cl)c3C)o2)cc1	-8.5	6.7%[46.1 µM]	nt	-10.5%	nt
CCCCCCCC/C=C\CCCCCCCC(=O)NCCc1ccc(O)c(O)c1	-17.3	9.2µM*	?	?	4.47µM*
CCN(CC)c1ccc2c(c1)OC(N)=C(C#N)C2c1cccnc1 (centres undefined)	-85.0*	?	?	?	?
COC(=O)CNC(c1ccccc1)c1cc(C)ccc1NS(=O)(=O)c1ccc(C)cc1 (centres undefined)	-33.9	?	6.31µM*	-13.3%	?
O=C(Nc1cccc2c1CCCC2)c1cc([N+](=O)[O-])ccc1Cl	-104.8*	?	?	?	-24.0%
COc1cccc(CNC(=O)c2cc(C)nc3c2c(C)nn3-c2ccc(C)cc2)c1	-9.3	-14.7%[46.1 µM]	nt	-11.7%	nt
Cc1ccc2[nH]c3c(c2c1)CN(C(=O)CC1(c2ccccc2)CC(=O)N(Cc2cccnc2)C1=O)CC3 (centres undefined)	nt	nt	nt	-4.8%	nt
CCn1c([N+](=O)[O-])nc2c1c(=O)[nH]c(=O)n2C	-98.1*	18.3µM*	11.2µM*	?	?
COc1ccc(CCNC(=O)C(=O)NCC2OCCN2S(=O)(=O)c2ccc(F)cc2)cc1 (centres undefined)	9.5	nt	-3.1%	-7.2%	nt
N#Cc1c(NC(=O)CSc2nc(N)cc(=O)[nH]2)sc2c1CCCC2	-20.9	?	-21.3%	?	10µM*
O=C(COc1ccc2ccc(=O)oc2c1)NC1CCCC1	-62.3*	nt	13.5%	-14.8%	nt
O=C(Nc1ccc(N2CCOCC2)cc1)c1cnsn1	-73.4*	nt	8.7%	28.2µM*	4.1%
CCCN(CCC)CCCNC(=O)c1cn(C)c2ccc(S(=O)(=O)N(C)C3CCCCC3)cc2c1=O	?	?	8.2%	-1.0%	9.1%[46.1 µM]
CCOC(=O)Cc1c(C)nc2c(-c3ccccc3)c(C)[nH]n2c1=O	-8.3	-17.2%[14.3 µM]	nt	-8.1%	?

From PubChem BioAssay
